Where “and” joins values, the source holds several entries; their conditions need not be identical. Equal entries are not always repeated. This is part of a sample that, as a whole, favours compounds with a hit. Of some 83,000 tested, about 20% had one in any assay.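 A percent growth of 40 corresponds to 60% growth inhibition; 0 means no net growth; -100 means all cells died. Active threshold: below 10.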 Calls of active or inactive are those of the source.
Key:
Assay in all cases: NCI-60 one-dose screen, 48 h (100 = growth as untreated, 0 = no growth, -100 = all killed)
Conditions in all cases: 10 µM unless noted
T-47D breast = test system: T-47D breast
BT-549 breast = test system: BT-549 breast
MDA-MB-435 melanoma = test system: MDA-MB-435 melanoma
SW-620 colon = test system: SW-620 colon
MCF7 breast = test system: MCF7 breast
HCT-116 colon = test system: HCT-116 colon
HCC-2998 colon = test system: HCC-2998 colon
KM12 colon = test system: KM12 colon

Measured: growth

N#Cc1c(-c2cccs2)cc(-c2cnccn2)nc1SCC(=O)N/N=C/c1cccs1
inactive: T-47D breast 50.1% | BT-549 breast 42.5% | MDA-MB-435 melanoma 51% | SW-620 colon 43.2% | MCF7 breast 32.1% | HCC-2998 colon 43.1% | KM12 colon 47.6%
active: HCT-116 colon 0.402%

Cc1[nH]c(C(=O)Nc2ccc(S(=O)(=O)N3CCCCC3)cc2OCCOCCOCCOCCOCCOCCOCCOCCOCCOc2cc(S(=O)(=O)N3CCCCC3)ccc2NC(=O)c2[nH]c(C)c3c2CCCCC3=O)c2c1C(=O)CCCC2
inactive: MDA-MB-435 melanoma 18% | SW-620 colon 37.6% | MCF7 breast 11% | KM12 colon 29.1%
active: T-47D breast 7.19% | BT-549 breast 2.28% | HCT-116 colon -32.3% | HCC-2998 colon -38.4%

Cc1ccc(-c2csc(N/N=C/c3cccs3)n2)cc1
inactive: T-47D breast 72.6% | BT-549 breast 112% | MDA-MB-435 melanoma 98% | SW-620 colon 108% | MCF7 breast 70.8% | HCT-116 colon 70% | HCC-2998 colon 115% | KM12 colon 90.8%

O=C(/C=C/Nc1ccc(S(=O)(=O)Nc2ncccn2)cc1)c1ccc(N=Cc2c(O)[nH]c3ccccc23)cc1
inactive: T-47D breast 93.1% | BT-549 breast 101% | MDA-MB-435 melanoma 100% | SW-620 colon 112% | MCF7 breast 87.4% | HCT-116 colon 111% | HCC-2998 colon 109% | KM12 colon 37.3%

Cn1c(SCC(=O)c2ccco2)nc2ccccc2c1=O
inactive: T-47D breast 55.3% | BT-549 breast 96.5% | MDA-MB-435 melanoma 105% | SW-620 colon 111% | MCF7 breast 18.3% | HCT-116 colon 102% | HCC-2998 colon 112% | KM12 colon 86.3%

NC(=O)n1c(=O)n(-c2cccc(C(F)(F)F)c2)c(=O)c2cc(-c3ccc(F)cc3F)ccc21
active: T-47D breast -14% | BT-549 breast -12.5% | MDA-MB-435 melanoma 0.406% | MCF7 breast 0.6% | HCT-116 colon 2.24% | KM12 colon 5.24%
inactive: SW-620 colon 14.1% | HCC-2998 colon 10.7%

O=C(/C=C/c1ccccc1Cl)Nc1ncc(Cc2cc(Cl)ccc2Cl)s1
active: MDA-MB-435 melanoma -26.6%
inactive: T-47D breast 29.9% | BT-549 breast 32.5% | SW-620 colon 14.3% | MCF7 breast 16.6% | HCT-116 colon 17.3% | HCC-2998 colon 57.8% | KM12 colon 22.1%

C#C[C@]1(O)CC[C@H]2[C@@H]3CC=C4c5sc(N6CCN(C)CC6)nc5CC[C@]4(C)[C@H]3CC[C@@]21C
active: MDA-MB-435 melanoma 1.24% | HCT-116 colon -41%
inactive: T-47D breast 85.7% | BT-549 breast 16.9% | SW-620 colon 19.6% | MCF7 breast 24.2% | HCC-2998 colon 81.2% | KM12 colon 21.1%

Cn1cc(-c2nnc(N)nc2-c2c[nH]c3ccc(Br)cc23)c2cc(Br)ccc21
inactive: T-47D breast 88% | BT-549 breast 91.1% | MDA-MB-435 melanoma 93.7% | SW-620 colon 112% | MCF7 breast 90.7% | HCT-116 colon 98.8% | HCC-2998 colon 114% | KM12 colon 99.4%

C/C=C/CC(C)C(O)[C@H](NC(=O)[C@@H]1CCCN1C(=O)[C@](C)(CC)NC(=O)CCCCCCCCC)C(=O)N[C@@](C)(CC)C(=O)N[C@@H](CCC(N)=O)C(=O)N[C@H](CCC(N)=O)C(=O)NC(C)(C)C(=O)NC(C)(C)C(=O)N[C@@H](CCC(N)=O)C(=O)N[C@H](CC(C)C)C(=O)N[C@H](CO)CC(C)C (stereo not given in full)
70.6% (inactive) and -7.45% (active): HCT-116 colon
inactive: SW-620 colon 83.1% and 14.5%
51.9% (inactive) and -62.3% (active): MCF7 breast
active: BT-549 breast -72.4%
21.6% (inactive) and -65% (active): KM12 colon
61.9% (inactive) and -23.3% (active): T-47D breast
17.4% (inactive) and -95.1% (active): MDA-MB-435 melanoma
32.6% (inactive) and -57.5% (active): HCC-2998 colon

NC1=NC2(CCCC2)N(c2ccc(S(=O)(=O)Nc3nccs3)cc2)C(N)=N1
inactive: T-47D breast 103% | BT-549 breast 102% | MDA-MB-435 melanoma 107% | SW-620 colon 105% | MCF7 breast 97.6% | HCT-116 colon 109% | HCC-2998 colon 109% | KM12 colon 101%

COc1ccccc1/C=C1\Oc2ccc(O)c(O)c2C1=O
inactive: T-47D breast 86.3% | BT-549 breast 89.5% | MDA-MB-435 melanoma 93.4% | SW-620 colon 105% | MCF7 breast 88.2% | HCT-116 colon 83.7% | HCC-2998 colon 96.8% | KM12 colon 99.7%

NCCNC(=O)c1cccc(COc2ccccc2NC(=O)c2cc(Cl)c(Cl)[nH]2)c1
inactive: T-47D breast 89.2% | BT-549 breast 105% | MDA-MB-435 melanoma 101% | SW-620 colon 111% | MCF7 breast 77.7% | HCT-116 colon 86.1% | HCC-2998 colon 106% | KM12 colon 101%

Brc1cc(-c2cc(-c3ccc4c(c3)OCCO4)[nH]n2)cs1
inactive: T-47D breast 38.5% | BT-549 breast 66% | SW-620 colon 36.7% | MCF7 breast 14.7% | HCT-116 colon 41.5% | HCC-2998 colon 62.1% | KM12 colon 27.7%
active: MDA-MB-435 melanoma -26.8%

CCN(CC)c1ccc(/C=N/NC(=O)c2ccc(S(N)(=O)=O)cc2)c(O)c1
active: MCF7 breast 6.43%
inactive: T-47D breast 30.4% | BT-549 breast 26.5% | MDA-MB-435 melanoma 31.1% | SW-620 colon 35% | HCT-116 colon 24.2% | HCC-2998 colon 37.3% | KM12 colon 24.2%

COC(=O)CCCNCCCn1ccc2cc(NCc3cccc(-c4ccccc4)c3C)ccc21
inactive: T-47D breast 58% | BT-549 breast 90.2% | MDA-MB-435 melanoma 70.9% | SW-620 colon 66.5% | MCF7 breast 56.9% | HCT-116 colon 53% | HCC-2998 colon 90.2% | KM12 colon 85.9%

CC(Nc1ncnc2ccc(-c3cnc4cnccn34)cc12)c1ccccc1 (stereo not given)
inactive: T-47D breast 17.5% | BT-549 breast 47.9% | MDA-MB-435 melanoma 69.1% | SW-620 colon 85.7% | MCF7 breast 33.5% | HCT-116 colon 72.3% | HCC-2998 colon 80.7% | KM12 colon 41.6%

Cc1ccc2c(n1)C(=O)C(Cl)=C(Nc1cccc(C(F)(F)F)c1)C2=O
inactive: BT-549 breast 123% | MDA-MB-435 melanoma 71.3% | HCC-2998 colon 108% | KM12 colon 106%
active: T-47D breast -41.9% | SW-620 colon -0.806% | MCF7 breast -54.7% | HCT-116 colon -25.9%

N#Cc1c(-c2cccs2)cc(-c2cnccn2)nc1SCC(=O)N/N=C/c1ccc(Cl)cc1
inactive: T-47D breast 93.8% | BT-549 breast 107% | MDA-MB-435 melanoma 103% | SW-620 colon 93.1% | MCF7 breast 84.6% | HCT-116 colon 57.8% | HCC-2998 colon 119% | KM12 colon 96.5%

O=C(/C=C/c1cccc(C(F)(F)F)c1)Nc1cccc(C(F)(F)F)c1
inactive: BT-549 breast 118% | MDA-MB-435 melanoma 48.5% | SW-620 colon 33.5% | MCF7 breast 30.9% | HCT-116 colon 21% | HCC-2998 colon 57.4% | KM12 colon 24.4%
active: T-47D breast -6.89%

O=C(Nc1ccc(N=Cc2c(O)[nH]c3ccccc23)cc1)Nc1ccc(S(=O)(=O)Nc2ncccn2)cc1
inactive: T-47D breast 92.2% | BT-549 breast 103% | MDA-MB-435 melanoma 101% | SW-620 colon 103% | MCF7 breast 85% | HCT-116 colon 92.7% | HCC-2998 colon 109% | KM12 colon 50.9%

O=c1c2cc(-c3ccc(F)cc3F)ccc2n(O)c(=O)n1-c1cccc(C(F)(F)F)c1
active: T-47D breast -15.9% | BT-549 breast -3.54% | MDA-MB-435 melanoma 1.71% | MCF7 breast 1.33% | HCT-116 colon 1.93% | HCC-2998 colon 9.79% | KM12 colon 7.94%
inactive: SW-620 colon 16.3%

COc1cc2cc(Oc3ccc(NC(=O)Nc4ccc(F)c(C(F)(F)F)c4)cc3)c(C)nc2cc1OCCN(C)C
active: MCF7 breast -89.6%
inactive: T-47D breast 91.4% | BT-549 breast 99% | MDA-MB-435 melanoma 98.2% | SW-620 colon 53.7% | HCT-116 colon 107% | HCC-2998 colon 104% | KM12 colon 102%

CC(=C(c1ccc(OCCN2CCCC2)cc1)c1ccc(OCCN2CCCC2)cc1)c1ccc(Cl)cc1
inactive: BT-549 breast 55.8%
active: T-47D breast -64.7% | MDA-MB-435 melanoma -89.7% | SW-620 colon -73.3% | MCF7 breast -75% | HCT-116 colon -93.6% | HCC-2998 colon -57.1% | KM12 colon -22.9%

COc1cc2c3c(cc4c5c(ccc4c3c1OC)OCO5)N(CCN(C)C)C2=O
active: T-47D breast -5.03% | BT-549 breast -6.3% | MDA-MB-435 melanoma -18.5% | SW-620 colon 7.13% | MCF7 breast 0.153% | HCT-116 colon -12.2% | HCC-2998 colon -45.3% | KM12 colon 8.95%

Cc1ccc(OCc2occc2C(=O)N2CCOCC2)cc1
inactive: T-47D breast 93.1% | BT-549 breast 117% | MDA-MB-435 melanoma 100% | SW-620 colon 102% | MCF7 breast 85.6% | HCT-116 colon 105% | HCC-2998 colon 103% | KM12 colon 107%

Cc1ccsc1[C@H]1c2[nH]c3ccccc3c2C[C@H]2C(=O)N(CCCCCCC(=O)NO)CC(=O)N12
inactive: T-47D breast 57.6% | BT-549 breast 106% | MDA-MB-435 melanoma 90.6% | SW-620 colon 82.5% | MCF7 breast 50.1% | HCT-116 colon 68.1% | HCC-2998 colon 88.1% | KM12 colon 81.1%

Cc1cc(=O)[nH]c(O)c1C#N
inactive: T-47D breast 105% | BT-549 breast 113% | MDA-MB-435 melanoma 105% | SW-620 colon 96.6% | MCF7 breast 99.9% | HCT-116 colon 104% | HCC-2998 colon 114% | KM12 colon 102%

CC(C)Sc1nc(-c2ccccc2)c(C#N)c(N2CCOCC2)n1
inactive: T-47D breast 68.5% | BT-549 breast 111% | MDA-MB-435 melanoma 88% | SW-620 colon 74.2% | MCF7 breast 72.8% | HCT-116 colon 43.5% | HCC-2998 colon 69.5% | KM12 colon 88.3%

COC(=O)c1cccc(NC2=C(Cl)C(=O)c3nc(C)ccc3C2=O)c1
inactive: BT-549 breast 125% | HCT-116 colon 27.2% | HCC-2998 colon 105% | KM12 colon 106%
active: T-47D breast -28.1% | MDA-MB-435 melanoma -38.6% | SW-620 colon 0.0392% | MCF7 breast -35.2%
